# Measurements published in PubChem BioAssay (NCI).
# This is part of a sample that, as a whole, favours compounds with a hit. Of some 79,000 tested, about 15% had one in any assay. Values without a mark were called inactive. Active and inactive are the calls of the source. Cut-off read from the data, not from the text of the source: active = growth inhibition above about 70%; inactive = the rest.
# Assay: NCI Yeast Anticancer Drug Screen. Data for the wt2 strain (AID 169);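 note: 0% = growth of vehicle-treated yeast cultures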
# Details: S. cerevisiae wt2 strain growth inhibition, stronger effect = higher value
# Method: Growth inhibition of yeast strains with defined genetic alterations is measured as a screen for potential anti-cancer activity. Selected strains with alterations in DNA damage repair or cell cycle control were exposed to compounds and growth inhibition was measured relative to vehicle treated controls. The strain used in this assay is wt2
Compound,growth inhibition (at 1.2 µM) [%],growth inhibition (at 3.7 µM) [%],growth inhibition (at 11.0 µM),growth inhibition (at 33.0 µM),growth inhibition (at 100.0 µM)
CCN(CC)CCC(=O)Nc1ccc2sc3ccccc3c(=O)c2n1,-2,-3,2%,16%,12%
CCCCCCCN(CCCCCCC)CC(=O)c1ccc2cc(Cl)c3ccccc3c2c1,32,64,98% (active),97% (active),95% (active)
c1c[nH]c(CN2CCN(Cc3ncc[nH]3)CC2)n1,-1,54,98% (active),99% (active),99% (active)
O=C1C=C(Br)C(=O)c2ccccc21,13,28,90% (active),99% (active),99% (active)
Nc1ccc(/C=C/c2ccc3cccnc3c2)cc1,1,8,-2%,-4%,9%
O=C1c2cccc3cccc(c23)C(=O)N1O,3,17,92% (active),98% (active),99% (active)
COc1ccc2nc3cccc([N+](=O)[O-])c3c(NCCNCCO)c2c1,-2,-1,4%,35%,94% (active)
CSc1nc(-c2ccccc2)nc(=[N+]2CCOCC2)s1,6,15,37%,81% (active),97% (active)
